Measured values: PubChem BioAssay (NCATS)
Results filed as inconclusive are left out. Entries that show only a call come without a potency. Active and inactive are the calls of the source. Unless noted, calls follow the shape of the full dose curve.

Legend:
[1] = qHTS for Inhibitors of the Functional Ribonucleoprotein Complex (vRNP) of Lassa (LASV) Arenavirus: LASV Primary Screen - GLuc reporter signal (AID 1347082; calls by dose curve; tested in HEK293 reporter line; also: nearly all actives have a fitted effect of over 60% in size; also: potency is read from the fitted curve at half-maximal effect)
[2] = target: Nucleoprotein (Lymphocytic choriomeningitis virus (strain Armstrong)) (UniProt P09992); experiment: qHTS for Inhibitors of the Functional Ribonucleoprotein Complex (vRNP) of Lymphocytic Choriomeningitis Arenaviruses (LCMV): LCMV Primary Screen - GLuc reporter signal (AID 1347086); also: nearly all actives have a fitted effect of over 70% in size; also: potency is read from the fitted curve at half-maximal effect
Nucleoprotein (Lymphocytic choriomeningitis virus (strain Armstrong)), sequence (P09992 whole entry, looked up): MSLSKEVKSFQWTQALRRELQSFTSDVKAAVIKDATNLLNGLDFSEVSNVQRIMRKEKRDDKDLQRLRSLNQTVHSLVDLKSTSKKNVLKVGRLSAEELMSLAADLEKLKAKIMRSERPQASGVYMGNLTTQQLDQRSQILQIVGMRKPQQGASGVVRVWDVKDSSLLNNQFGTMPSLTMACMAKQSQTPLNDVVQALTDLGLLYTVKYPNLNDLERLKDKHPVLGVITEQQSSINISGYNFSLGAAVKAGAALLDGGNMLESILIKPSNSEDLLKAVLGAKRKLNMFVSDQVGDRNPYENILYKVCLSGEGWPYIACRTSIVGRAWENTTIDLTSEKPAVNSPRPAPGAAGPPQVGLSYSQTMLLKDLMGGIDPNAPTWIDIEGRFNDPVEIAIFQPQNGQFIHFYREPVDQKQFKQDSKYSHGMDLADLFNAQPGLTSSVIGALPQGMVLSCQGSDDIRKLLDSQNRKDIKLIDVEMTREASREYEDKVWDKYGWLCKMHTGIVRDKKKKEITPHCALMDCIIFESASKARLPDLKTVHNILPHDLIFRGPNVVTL

[3] = qHTS for Inhibitors of the Functional Ribonucleoprotein Complex (vRNP) of Lymphocytic Choriomeningitis Arenaviruses (LCMV): Viability assay - alamar blue signal for LCMV Primary Screen (AID 1347085; calls by dose curve; tested in HEK293 reporter line; also: nearly all actives have a fitted effect of over 80% in size; also: potency is read from the fitted curve at half-maximal effect)
[4] = Cytotoxicity counterscreen for inhibitors of SARS-CoV-2 cell entry (AID 1645845); also: nearly all actives have a fitted effect of over 50% in size
Procedure, shortened: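 Expi293F/hACE2 cells seeded overnight; cpd pin-transferred in DMSO, 1 h preincubation, + media, 48 h 37 C 5% CO2; ATPLite 1step luminescence; normalized to cells and no cells.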

[5] = Primary qHTS to identify inhibitors of SARS-CoV-2 cell entry (AID 1645846); conditions: activity change, negative = inhibition: at 57.1 µM (top of the series) unless noted; also: nearly all actives have a fitted effect of over 45% in size; also: potency is read from the fitted curve at half-maximal effect
Procedure, shortened: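 Luminescence readout (Bright-Glo luciferase) 48 h after pseudoparticle addition. HEK293-ACE2 cells, 1500/well; compound pre-incubation 1 h; Normalized to spike PP and bald PP.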

[6] = target: Alpha-galactosidase (Coffea arabica) (UniProt Q42656); experiment: Counterscreen for Glucocerebrosidase Inhibitors: qHTS Assay for Coffee Bean alpha-Galactosidase at pH 4.5 (AID 957; active = well fitted curve in the direction sought with a large enough effect; an effect the other way counts as inactive or inconclusive)
Alpha-galactosidase (Coffea arabica), sequence (Q42656 whole entry, looked up): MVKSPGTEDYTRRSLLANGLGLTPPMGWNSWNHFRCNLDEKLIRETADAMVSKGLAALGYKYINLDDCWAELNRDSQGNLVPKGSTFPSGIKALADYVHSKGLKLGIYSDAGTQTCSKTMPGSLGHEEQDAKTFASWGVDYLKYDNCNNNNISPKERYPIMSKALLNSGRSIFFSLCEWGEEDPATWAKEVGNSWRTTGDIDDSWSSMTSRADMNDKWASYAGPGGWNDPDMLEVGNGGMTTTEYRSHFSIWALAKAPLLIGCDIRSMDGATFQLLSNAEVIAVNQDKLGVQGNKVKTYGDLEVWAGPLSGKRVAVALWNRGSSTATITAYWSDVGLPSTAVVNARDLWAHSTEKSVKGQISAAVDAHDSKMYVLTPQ
Procedure, shortened: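 Coffee bean alpha-galactosidase 2 nM, substrate 4-MU-alpha-Gal 80 uM, pH 4.5 citrate/Tween-20, 20 min RT. Cpd titration 0.7 nM–77 uM. Stop pH 10, fluorescence 365/440 nm; Hill-equation AC50.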

[7] = target: Alpha-galactosidase (Coffea arabica) (UniProt Q42656); experiment: Counterscreen for Glucocerebrosidase Inhibitors: qHTS Assay for Coffee Bean alpha-Galactosidase at pH 5.9 (AID 998; active = well fitted curve in the direction sought with a large enough effect; an effect the other way counts as inactive or inconclusive)
Procedure, shortened: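 Green coffee bean enzyme (2 nM final) was incubated with compounds (0.7 nM–77 uM) and 4-methylumbelliferyl alpha-D-galactopyranoside (80 uM) in citrate buffer pH 5.9, 20 min at room temperature. High-pH stop; fluorescence 365/440 nm; AC50 from Hill fits.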

[8] = Inducers of the Endoplasmic Reticulum Stress Response (ERSR) in human glioma: Validation (AID 504836; active = well fitted curve in the direction sought with a large enough effect; an effect the other way counts as inactive or inconclusive)
Procedure, shortened: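 Stably transfected U87-MG human glioma cells carrying a GRP78-based luminescent sensor were seeded at 1000 cells/well, pin-dosed with compounds and incubated 16 h. Luciferase reagent was then added, and end-point luminescence was read after 10 min at room temperature.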

[9] = qHTS profiling of the MIPE4 collection as inhibitors of Plasmodium falciparum (3D7) proliferation (AID 743344; call rule not given here); conditions: P. falciparum 3D7 in erythrocytes, SYBR Green DNA fluorescence, 72 h; at 28.5 µM (top of the series) unless noted
Procedure, shortened: (§1)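 Erythrocytes infected with P. falciparum (0.3% parasitemia, 2.5% hematocrit) incubated with compounds 72 h at 37 C, 5% CO2. Lysis with saponin/Triton buffer containing SYBR Green I, overnight at room temperature in the dark; DNA fluorescence (485/535 nm) normalised to 0.29 uM artemisinin and DMSO.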

[10] = qHTS profiling of the MIPE4 collection as inhibitors of Plasmodium falciparum (DD2) proliferation (AID 743345; call rule not given here); conditions: P. falciparum Dd2 in erythrocytes, SYBR Green DNA, 72 h; at 28.5 µM (top of the series) unless noted
Procedure, shortened: as §1

[11] = qHTS profiling of the MIPE4 collection as inhibitors of Plasmodium falciparum (DD2) proliferation (Rep 2) (AID 743346; call rule not given here); conditions: P. falciparum Dd2 in erythrocytes, SYBR Green DNA, 72 h; at 28.5 µM (top of the series) unless noted
Procedure, shortened: as §1

[12] = Validation screen for inhibitors of Lassa infection (AID 463096); also: potency is read from the fitted curve at half-maximal effect
[13] = Primary qHTS for inhibitors of SARS-S pseudo-typed particle cell entry (AID 1479145); also: potency is read from the fitted curve at half-maximal effect; nearly all actives have a fitted effect of over 45% in size
[14] = Primary qHTS for Huh7 cytotoxicity: counterscreen for inhibitors of MERS-S pseudotyped particle cell entry (AID 1479147); conditions: outcome: dose series up to 57.1 µM unless noted
[15] = Primary qHTS for Vero E6 cytotoxicity: counterscreen for inhibitors of SARS-S pseudo-typed particle cell entry (AID 1479150); conditions: outcome: dose series up to 57.1 µM unless noted
[16] = VSVG counterscreen qHTS to identify inhibitors of SARS-CoV-2 cell entry (AID 1645847); also: potency is read from the fitted curve at half-maximal effect; nearly all actives have a fitted effect of over 65% in size
Procedure, shortened: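 HEK293-ACE2 cells (Expi293F stably expressing human ACE2) were pretreated with compound for 1 h at 37 °C, then infected with MLV-based VSV-G pseudotyped particles for 48 h. Luciferase luminescence was normalized to VSV-G PP and bald PP wells.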

Question: Which results are given for C[C@H]1C/C=C/[C@@H]2[C@@H]3O[C@]3(C)[C@@H](C)[C@H]3[C@H](Cc4ccccc4)NC(=O)[C@]32OC(=O)O/C=C/[C@](C)(O)C1=O?
Answer: Potency [1]: inactive; Potency [2]: inactive

Question: For Nc1nc(NCCNc2ncc(-n3ccnc3)c(-c3ccc(Cl)cc3Cl)n2)ccc1[N+](=O)[O-], which Potency [1] is on record?
Answer: inactive

Question: And the Potency [3]?
Answer: 15.3 µM (active)

Question: And the Potency [4]?
Answer: inactive

Question: What about the activity change, negative = inhibition [5] of the same molecule?
Answer: -29.7%

Question: With C=C1C([C@@]2(C)C(OC(C)=O)CC(=O)O[C@@](C)(COC(C)=O)C2CC(=O)OC)C(OC=O)C(OC(=O)C(O)C(C)CC)[C@]2(C)C(c3ccoc3)CC(=O)C12O (some centres not stated) as the molecule, how does the Potency [1] read?
Answer: inactive

Question: What about the Potency [2] of the same molecule?
Answer: inactive

Question: With Fc1ccc(CNc2ncnc3ccc(F)cc23)cc1 as the molecule, how does the Potency [1] read?
Answer: 19.3 µM (active)

Question: And the Potency [3]?
Answer: inactive

Question: And the Potency [2]?
Answer: 24.3 µM (active)

Question: And the Potency [5]?
Answer: 8.91 µM (active)

Question: What does the source list for O=C(O)Cc1ccc(O)c(O)c1?
Answer: outcome [6]: inactive; outcome [7]: inactive; outcome [8]: inactive; Potency [1]: inactive; Potency [3]: inactive; Potency [2]: inactive

Question: For CC1(C)Oc2cc3oc(-c4cc(O)cc(O)c4)cc3cc2CC1O (configuration not stated), which Potency [1] is on record?
Answer: inactive

Question: And the Potency [2]?
Answer: inactive

Question: Which outcome [8] does the source give for Nc1nc(Cl)nc2c1ncn2[C@@H]1O[C@H](COP(=O)(O)OP(=O)(O)OP(=O)(O)O)[C@@H](O)[C@H]1O here?
Answer: inactive

Question: And the Potency [1]?
Answer: inactive

Question: What about the Potency [3] of the same molecule?
Answer: inactive

Question: What about the Potency [2] of the same molecule?
Answer: inactive

Question: Which parasite growth, % of DMSO control [9] does the source give for CC(N[C@H]1CCCC[C@H]1NC(=O)c1ccc(Cl)cc1)c1cccc2ccccc12 (some centres not stated) here?
Answer: 31.1%

Question: What about the parasite growth remaining, % of DMSO control (lower = more inhibition) [10] of the same molecule?
Answer: 79.2%

Question: And the parasite growth, % of control (lower = inhibition) [11]?
Answer: 64%

Question: What about the Potency [1] of the same molecule?
Answer: inactive

Question: What about the Potency [3] of the same molecule?
Answer: 3.43 µM (active)

Question: And the Potency [2]?
Answer: 4.85 µM (active)

Question: What about the Potency [4] of the same molecule?
Answer: inactive

Question: What about the Potency [5] of the same molecule?
Answer: 28.2 µM (active)

Question: What does the source list for FC(F)(F)c1ccc(C=Cc2nc(COc3ccc(CCCCn4ccnn4)cc3)co2)cc1?
Answer: Potency [1]: 0.0432 µM (active); Potency [2]: 0.0217 µM (active)

Question: For OCc1ccc(-c2nn(Cc3ccccc3)c3ccccc23)o1, which outcome [6] is on record?
Answer: inactive

Question: And the outcome [7]?
Answer: inactive

Question: What about the Potency [12] of the same molecule?
Answer: 4.47 µM (active)

Question: And the outcome [8]?
Answer: inactive

Question: What about the Potency [1] of the same molecule?
Answer: inactive

Question: What about the Potency [3] of the same molecule?
Answer: inactive

Question: And the Potency [2]?
Answer: inactive

Question: What about the activity change, negative = inhibition [5] of the same molecule?
Answer: -87.6%

Question: For COc1cc2nccc(Oc3ccc(NC(=O)NC4CC4)c(Cl)c3)c2cc1C(N)=O, which Potency [1] is on record?
Answer: inactive

Question: What about the Potency [3] of the same molecule?
Answer: 19.3 µM (active)

Question: And the Potency [13]?
Answer: 3.55 µM (active)

Question: And the outcome [14]?
Answer: inactive

Question: And the outcome [15]?
Answer: inactive

Question: What about the Potency [4] of the same molecule?
Answer: inactive

Question: What about the activity change, negative = inhibition [5] of the same molecule?
Answer: -21.3%

Question: What about the Potency [16] of the same molecule?
Answer: 19.2 µM (active)

Question: Which results are given for O=C1NCc2c1c1c3ccccc3[nH]c1c1[nH]c3ccccc3c21?
Answer: Potency [1]: inactive; Potency [2]: inactive
